Measured values reported in the supplement of paper PMC11001985.

What follows are targets tested with C#CCNC(=O)CCSSCCC(=O)NCCc1ccc(C=O)c(C=O)c1 (assay: lysine labeling ratio R10:1 (500 µM / 50 µM probe), SILAC-ABPP in living cells; higher = lower intrinsic lysine reactivity toward the probe, active = 2 or less). Details: HeLa; probe concentrations 500 vs 50 µM.
Procedure, shortened: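 SILAC light and heavy living HeLa cells in PBS at room temperature were labelled with 50 µM or 500 µM of an alkyne-tagged, disulfide-linked lysine probe, with forward and reverse label swaps. Mixed lysates were clicked to biotin-azide, trypsin-digested, captured on neutravidin, DTT-released, alkylated and analysed by LC-MS/MS on a TIMS-TOF Pro. R is the filtered median high-probe/low-probe MS1 peptide ratio per lysine, then the median across forward and reverse replicates. Ratios are capped at 20.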

Chain of UniProt P20645 (P20645 whole entry): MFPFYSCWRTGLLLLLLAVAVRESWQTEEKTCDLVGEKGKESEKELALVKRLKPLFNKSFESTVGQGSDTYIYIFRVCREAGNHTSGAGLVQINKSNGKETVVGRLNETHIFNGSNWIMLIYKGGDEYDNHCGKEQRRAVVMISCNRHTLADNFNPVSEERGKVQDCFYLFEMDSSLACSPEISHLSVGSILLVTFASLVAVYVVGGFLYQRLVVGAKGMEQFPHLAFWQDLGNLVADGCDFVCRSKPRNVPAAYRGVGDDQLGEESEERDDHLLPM
Chain of UniProt Q9UHA4 (Q9UHA4 whole entry): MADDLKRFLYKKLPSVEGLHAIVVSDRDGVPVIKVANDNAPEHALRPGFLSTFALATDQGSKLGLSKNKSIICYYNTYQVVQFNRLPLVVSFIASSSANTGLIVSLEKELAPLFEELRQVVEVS
Chain of UniProt Q6NZI2 (Q6NZI2 whole entry): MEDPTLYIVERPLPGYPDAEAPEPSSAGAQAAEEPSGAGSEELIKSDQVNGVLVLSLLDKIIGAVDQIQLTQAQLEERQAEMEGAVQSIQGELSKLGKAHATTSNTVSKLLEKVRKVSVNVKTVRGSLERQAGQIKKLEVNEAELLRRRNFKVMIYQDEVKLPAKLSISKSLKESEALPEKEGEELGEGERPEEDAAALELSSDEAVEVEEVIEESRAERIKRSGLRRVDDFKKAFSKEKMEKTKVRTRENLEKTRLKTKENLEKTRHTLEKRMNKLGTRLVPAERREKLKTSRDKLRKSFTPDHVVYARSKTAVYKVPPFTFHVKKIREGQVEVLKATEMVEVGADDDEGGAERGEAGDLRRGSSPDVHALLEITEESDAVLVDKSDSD
Chain of UniProt Q00610 (Q00610 whole entry): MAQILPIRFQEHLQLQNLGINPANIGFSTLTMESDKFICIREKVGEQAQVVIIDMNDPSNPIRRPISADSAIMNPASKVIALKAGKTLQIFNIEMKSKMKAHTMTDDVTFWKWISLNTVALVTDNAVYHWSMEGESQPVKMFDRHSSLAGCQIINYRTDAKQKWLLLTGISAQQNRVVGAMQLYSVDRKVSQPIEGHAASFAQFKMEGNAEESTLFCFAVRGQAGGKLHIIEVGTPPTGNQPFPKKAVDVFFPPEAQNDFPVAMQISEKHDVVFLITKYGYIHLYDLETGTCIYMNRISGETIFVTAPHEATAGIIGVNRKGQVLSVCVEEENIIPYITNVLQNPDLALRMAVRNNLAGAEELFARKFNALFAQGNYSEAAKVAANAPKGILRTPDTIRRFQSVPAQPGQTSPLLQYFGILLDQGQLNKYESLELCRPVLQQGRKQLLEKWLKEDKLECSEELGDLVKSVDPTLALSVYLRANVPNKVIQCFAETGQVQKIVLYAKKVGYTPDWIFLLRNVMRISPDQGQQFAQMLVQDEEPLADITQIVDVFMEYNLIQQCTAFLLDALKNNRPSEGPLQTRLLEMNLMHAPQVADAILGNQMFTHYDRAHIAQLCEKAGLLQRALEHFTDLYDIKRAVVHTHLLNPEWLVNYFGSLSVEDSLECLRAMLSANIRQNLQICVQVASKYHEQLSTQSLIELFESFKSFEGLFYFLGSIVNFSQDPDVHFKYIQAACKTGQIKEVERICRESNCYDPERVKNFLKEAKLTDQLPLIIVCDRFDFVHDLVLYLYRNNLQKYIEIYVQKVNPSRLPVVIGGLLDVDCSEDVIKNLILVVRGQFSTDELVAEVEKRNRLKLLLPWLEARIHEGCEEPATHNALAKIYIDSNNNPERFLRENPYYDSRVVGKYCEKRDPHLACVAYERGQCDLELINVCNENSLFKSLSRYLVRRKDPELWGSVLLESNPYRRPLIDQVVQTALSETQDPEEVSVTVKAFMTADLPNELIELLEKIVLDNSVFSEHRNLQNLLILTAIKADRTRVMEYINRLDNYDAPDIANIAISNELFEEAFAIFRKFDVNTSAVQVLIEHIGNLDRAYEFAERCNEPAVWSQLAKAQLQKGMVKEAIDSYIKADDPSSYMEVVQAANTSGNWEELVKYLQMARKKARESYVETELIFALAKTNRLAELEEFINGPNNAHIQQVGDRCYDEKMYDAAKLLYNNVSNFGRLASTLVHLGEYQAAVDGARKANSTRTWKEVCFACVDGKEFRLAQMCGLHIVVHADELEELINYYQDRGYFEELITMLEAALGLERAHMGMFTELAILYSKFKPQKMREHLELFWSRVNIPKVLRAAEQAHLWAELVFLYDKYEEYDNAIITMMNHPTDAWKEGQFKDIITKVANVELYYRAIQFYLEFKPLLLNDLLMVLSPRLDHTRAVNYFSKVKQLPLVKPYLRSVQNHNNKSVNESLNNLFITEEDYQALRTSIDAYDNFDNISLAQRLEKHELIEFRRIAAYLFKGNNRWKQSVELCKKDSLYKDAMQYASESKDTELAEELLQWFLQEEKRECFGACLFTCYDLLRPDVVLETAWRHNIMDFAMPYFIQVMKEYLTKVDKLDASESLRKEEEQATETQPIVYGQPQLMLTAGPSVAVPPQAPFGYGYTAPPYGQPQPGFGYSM
Chain of UniProt Q9UQ80 (Q9UQ80 whole entry): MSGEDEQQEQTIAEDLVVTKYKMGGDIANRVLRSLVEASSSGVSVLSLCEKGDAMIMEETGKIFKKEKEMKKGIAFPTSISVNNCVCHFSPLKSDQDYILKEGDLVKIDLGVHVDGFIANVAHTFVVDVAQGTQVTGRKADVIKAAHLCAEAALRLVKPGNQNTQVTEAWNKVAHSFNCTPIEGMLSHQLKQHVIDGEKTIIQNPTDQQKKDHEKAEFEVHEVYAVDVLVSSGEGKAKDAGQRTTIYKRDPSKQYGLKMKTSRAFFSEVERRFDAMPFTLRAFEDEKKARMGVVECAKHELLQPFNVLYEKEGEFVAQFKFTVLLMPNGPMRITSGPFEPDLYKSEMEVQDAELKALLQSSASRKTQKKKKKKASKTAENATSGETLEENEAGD
Chain of UniProt P25705 (P25705 whole entry): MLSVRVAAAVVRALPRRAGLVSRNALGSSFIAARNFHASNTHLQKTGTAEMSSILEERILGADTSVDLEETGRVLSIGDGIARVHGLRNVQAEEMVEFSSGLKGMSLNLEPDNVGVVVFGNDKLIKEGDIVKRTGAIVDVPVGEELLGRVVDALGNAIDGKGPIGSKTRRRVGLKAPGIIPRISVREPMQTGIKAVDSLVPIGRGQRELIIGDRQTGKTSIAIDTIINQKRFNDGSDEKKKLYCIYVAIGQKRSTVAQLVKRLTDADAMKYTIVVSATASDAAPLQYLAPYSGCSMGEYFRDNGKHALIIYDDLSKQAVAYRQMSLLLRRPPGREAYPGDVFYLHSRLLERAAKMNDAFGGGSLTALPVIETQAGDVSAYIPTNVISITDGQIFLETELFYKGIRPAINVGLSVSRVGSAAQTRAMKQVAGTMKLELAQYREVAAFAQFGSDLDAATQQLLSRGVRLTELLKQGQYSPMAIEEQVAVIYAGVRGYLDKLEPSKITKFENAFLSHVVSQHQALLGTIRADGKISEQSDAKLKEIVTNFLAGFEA
Chain of UniProt P17844 (P17844 whole entry): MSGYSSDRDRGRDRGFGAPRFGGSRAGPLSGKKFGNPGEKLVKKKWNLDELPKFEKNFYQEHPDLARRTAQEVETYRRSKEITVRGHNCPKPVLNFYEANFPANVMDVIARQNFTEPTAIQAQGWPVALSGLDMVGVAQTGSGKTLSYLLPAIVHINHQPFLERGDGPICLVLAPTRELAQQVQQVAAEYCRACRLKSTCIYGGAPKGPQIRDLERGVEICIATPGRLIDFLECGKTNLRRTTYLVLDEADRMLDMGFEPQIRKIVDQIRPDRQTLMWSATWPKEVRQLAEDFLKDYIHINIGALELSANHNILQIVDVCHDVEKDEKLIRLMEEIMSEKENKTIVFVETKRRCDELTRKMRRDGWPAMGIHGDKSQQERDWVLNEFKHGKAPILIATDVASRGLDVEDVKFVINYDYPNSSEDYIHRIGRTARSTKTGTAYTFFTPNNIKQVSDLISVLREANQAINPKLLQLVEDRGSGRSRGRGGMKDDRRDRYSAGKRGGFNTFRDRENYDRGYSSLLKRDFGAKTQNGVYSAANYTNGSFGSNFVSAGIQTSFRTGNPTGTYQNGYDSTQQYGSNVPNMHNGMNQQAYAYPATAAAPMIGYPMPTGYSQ
Chain of UniProt P23352 (P23352 whole entry): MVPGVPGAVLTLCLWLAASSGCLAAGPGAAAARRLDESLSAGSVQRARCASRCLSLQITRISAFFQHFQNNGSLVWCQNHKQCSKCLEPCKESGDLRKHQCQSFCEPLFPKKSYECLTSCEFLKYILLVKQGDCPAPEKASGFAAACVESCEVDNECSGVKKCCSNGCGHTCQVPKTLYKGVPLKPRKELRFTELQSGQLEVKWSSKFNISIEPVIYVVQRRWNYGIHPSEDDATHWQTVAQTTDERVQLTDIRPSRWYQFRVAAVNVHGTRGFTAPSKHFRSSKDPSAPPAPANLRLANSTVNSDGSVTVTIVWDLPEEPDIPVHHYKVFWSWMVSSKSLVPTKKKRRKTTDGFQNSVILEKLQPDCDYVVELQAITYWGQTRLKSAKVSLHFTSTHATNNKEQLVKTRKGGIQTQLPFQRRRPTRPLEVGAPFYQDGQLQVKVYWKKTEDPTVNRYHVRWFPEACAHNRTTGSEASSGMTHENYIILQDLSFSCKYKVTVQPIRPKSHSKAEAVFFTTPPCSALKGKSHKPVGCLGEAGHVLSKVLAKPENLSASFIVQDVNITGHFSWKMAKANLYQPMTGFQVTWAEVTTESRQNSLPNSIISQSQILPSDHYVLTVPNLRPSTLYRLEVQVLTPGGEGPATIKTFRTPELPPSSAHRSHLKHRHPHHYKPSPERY
Chain of UniProt P61006 (P61006 whole entry): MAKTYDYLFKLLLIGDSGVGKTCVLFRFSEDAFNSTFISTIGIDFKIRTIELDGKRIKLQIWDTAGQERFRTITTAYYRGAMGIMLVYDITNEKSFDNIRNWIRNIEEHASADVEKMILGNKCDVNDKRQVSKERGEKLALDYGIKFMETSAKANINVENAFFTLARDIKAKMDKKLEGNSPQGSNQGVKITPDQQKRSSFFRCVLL

Row | Target | lysine labeling ratio R10:1
1 | UniProt Q9UHA4 (lysine site: K12) | 3.79 (inactive)
2 | DYNC1H1 (lysine site: K2239) (UniProt Q14204) | 6.84 (inactive)
3 | RDX (lysine site: K520) (UniProt P35241) | 1.76 (active)
4 | UniProt Q6NZI2 (lysine site: K276) | 4.1 (inactive)
5 | DSC2 (lysine site: K270) (UniProt Q02487) | 2.49 (inactive)
6 | ITGB1 (lysine site: K136) (UniProt P05556) | 1.75 (active)
7 | SPTBN1 (lysine site: K832) (UniProt Q01082) | 2.42 (inactive)
8 | LAMB1 (lysine site: K1505) (UniProt P07942) | 3.69 (inactive)
9 | UniProt Q15149 (lysine site: K2553) | 3.44 (inactive)
10 | HSPD1 (lysine site: K96) (UniProt P10809) | 3.85 (inactive)
11 | ACTN4 (lysine site: K632) (UniProt O43707) | 4.35 (inactive)
12 | CLTC (lysine site: K389) (UniProt Q00610) | 5.78 (inactive)
13 | CELSR2 (lysine site: K2001) (UniProt Q9HCU4) | 1.5 (active)
14 | M6PR (lysine site: K99) (UniProt P20645) | 1.86 (active)
15 | RAB8A (lysine site: K197) (UniProt P61006) | 2.44 (inactive)
16 | RPS3 (lysine site: K62) (UniProt P23396) | 3.22 (inactive)
17 | DDX5 (lysine site: K284) (UniProt P17844) | 0.51 (active)
18 | BST2 (lysine site: K126) (UniProt Q10589) | 4.11 (inactive)
19 | UniProt P25705 (lysine site: K132) | 1.76 (active)
20 | PA2G4 (lysine site: K22) (UniProt Q9UQ80) | 0.568 (active)
21 | SLC39A6 (lysine site: K249) (UniProt Q13433) | 3.94 (inactive)
22 | ITGAV (lysine site: K889) (UniProt P06756) | 1.08 (active)
23 | UniProt P23352 (lysine site: K285) | 3.04 (inactive)
